# Data reported in PubChem BioAssay.
# Activity calls are given as the source filed them.
# Key:
# [1] = system: Plasmodium falciparum Sir2 (PF13_0152, Sir2A); assay: Plasmodium falciparum Sir2A binding compounds – biochemical, small-molecule microarray, 635 nm fluorescence, primary screen (AID 1098); conditions: fluorescence 635 nm, higher = more signal;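 further: score merges spot fluorescence intensity with its signal-to-noise ratio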
# [2] = probe aDKK1 binding to arrayed compounds – biochemical, biotinylated probe, 635/667 nm fluorescence, primary screen (AID 1099); conditions: small-molecule microarray, higher = more signal;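 further: score merges 667nm spot fluorescence with signal to noise across triplicate slides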
# [3] = probe aCHRDL2 binding to arrayed compounds – biochemical, biotinylated probe, 635/667 nm fluorescence, primary screen (AID 1100); conditions: small-molecule microarray, higher = more signal
# [4] = change in splice reporter luminescence, either direction, cell-based, HEK293, spliceosome inhibition project, primary screen (AID 1101); conditions: HEK293 splicing luciferase reporter, 24 h, higher = more signal, called active from +8 up or from −8 down;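 further: HEK293 cells carrying a splicing-competent luciferase reporter gene; test concentration not given here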
# [5] = target: Fibroblast growth factor 10 (Homo sapiens) (UniProt O15520); assay: compounds binding fibroblast growth factor 10 – biochemical, small-molecule microarray, 635 nm fluorescence, primary screen (AID 1102); conditions: FGF10 binding, fluorescence 635 nm, higher = more signal
# [6] = system: glycogen synthase kinase-3 (GSK3A per assay name; protocol says GSK3B); assay: compounds binding glycogen synthase kinase-3 – biochemical, small-molecule microarray, 635 nm fluorescence, GSK3A, primary screen (AID 1103); conditions: fluorescence 635 nm, higher = more signal; further: the record names both GSK3A and GSK3B
# [7] = target: Epidermal growth factor receptor (Homo sapiens) (UniProt P00533); assay: compounds binding epidermal growth factor receptor – biochemical, small-molecule microarray, 635 nm fluorescence, primary screen (AID 1104); conditions: EGFR binding, higher = more signal;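 further: score merges 667 nm emission intensity with spot signal to noise over triplicate slides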
# [8] = target: Follistatin-related protein 3 (Homo sapiens) (UniProt O95633); assay: compounds binding follistatin-related protein 3 – biochemical, small-molecule microarray, 635 nm fluorescence, primary screen (AID 1105); conditions: FSTL3 binding, higher = more signal;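 further: score merges emission near 667 nm and signal to noise per printed spot across three slides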
# [9] = target: Dickkopf-related protein 1 (Homo sapiens) (UniProt O94907); assay: small molecules binding DKK1 protein – biochemical, small-molecule microarray, 635 nm fluorescence scan, primary screen (AID 1106); conditions: higher = more signal;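 further: score merges emission near 667 nm with signal to noise over three replicate slides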
# [10] = system: Inhibin beta A chain (activin A); assay: small molecules binding activin A – biochemical, small-molecule microarray, 635 nm fluorescence scan, primary screen (AID 1107); conditions: INHBA, higher = more signal;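 further: mouse activin A protein probed at 4.33 µg/mL on printed slides; score merges bound-protein fluorescence near 667 nm with spot signal-to-noise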
# [11] = system: Human papillomavirus type 1a protein E7 (residues 44-93); assay: small molecules binding HPV E7 44-93 – biochemical, small-molecule microarray, residues 44-93, 635 nm fluorescence, primary screen (AID 1108); conditions: fluorescence 635 nm, higher = more signal;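 further: E7 fragment applied at 1 µg/mL in TBST for 1 h at 4 C; score combines spot fluorescence with its signal to noise ratio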
# [12] = hepatitis C replication reporter changes, two-sided – Huh7 cells, luciferase reporter, HCV replication inhibitor project, primary screen (AID 1109); conditions: Huh7 HCV replicon luciferase reporter, 48 h; higher = more signal;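 further: huh7 hepatoma cells harbouring a luciferase neomycin HCV replicon reporter; luciferase luminescence as measure of HCV replicon replication; test concentration not given here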
# [13] = target: Left-right determination factor 2 (Homo sapiens) (UniProt O00292); assay: small molecules binding LEFTY2 protein – biochemical, small-molecule microarray, 635 nm fluorescence scan, primary screen (AID 1110); conditions: higher = more signal
# [14] = target: Calmodulin-1 (Homo sapiens) (UniProt P0DP23); assay: small molecules binding calmodulin-1 with EGTA – biochemical, small-molecule microarray, Cy5-labelled CALM1, profiling panel (AID 1111); conditions: Cy5-CALM1 binding fluorescence, higher = more signal;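 further: labelled calmodulin applied in Tris saline Tween buffer holding calcium plus EGTA and DTT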
# [15] = target: Calmodulin-1 (Homo sapiens) (UniProt P0DP23); assay: small molecules binding Ca-loaded calmodulin-1 – biochemical, small-molecule microarray, Cy5-labelled CALM1, plus calcium, artefact control for SMM control-protein annotation, profiling panel (AID 1112); conditions: Cy5-CALM1 binding fluorescence, higher = more signal;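 further: score merges spot fluorescence with signal to noise from triplicate slides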
# [16] = probe aWnt5a binding to arrayed compounds – biochemical, biotinylated probe, 635/667 nm fluorescence, primary screen (AID 1113); conditions: small-molecule microarray, higher = more signal;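 further: score merges 667 nm fluorescence intensity with signal-to-noise per printed feature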
# [17] = probe aShh binding to arrayed compounds – biochemical, biotinylated probe, 635/667 nm fluorescence, primary screen (AID 1114); conditions: small-molecule microarray, higher = more signal;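 further: probe is biotin-labelled aShh protein from a stem cell growth factor screen; measures binding of labelled protein to compounds printed on the slide; score merges feature fluorescence at 667 nm with signal-to-noise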
# [18] = probe aNog binding to arrayed compounds – biochemical, biotinylated probe, 635/667 nm fluorescence, primary screen (AID 1115); conditions: small-molecule microarray, higher = more signal;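 further: probe is biotinylated aNog protein used at 0.15 µg/mL for 1 h at 4 C; z-score combines 667 nm fluorescence of each spot with its signal to noise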
# [19] = target: Torsin-1A-interacting protein 1 (Homo sapiens) (UniProt Q5JTV8); assay: compound microarray binding of lysate hLAP1 – cell lysate, small-molecule microarray, COS7 lysate, 635/667 nm fluorescence, primary screen (AID 1116); conditions: 635 nm fluorescence, higher = more signal
# [20] = target: Alpha-bungarotoxin (Bungarus multicinctus) (UniProt P60615); assay: compounds binding labelled alpha-BTX control protein – biochemical, small-molecule microarray, Alexa647 label, 635/667 nm fluorescence, artefact control for SMM control protein annotation, profiling panel (AID 1117); conditions: alpha-BTX-A647 binding fluorescence, higher = more signal
# Sequence of Alpha-bungarotoxin (Bungarus multicinctus) (P60615 whole entry, looked up): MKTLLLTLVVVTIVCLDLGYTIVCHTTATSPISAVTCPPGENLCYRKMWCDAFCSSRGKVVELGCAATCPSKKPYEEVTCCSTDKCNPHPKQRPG
# Sequence of Torsin-1A-interacting protein 1 (Homo sapiens) (Q5JTV8 whole entry, looked up): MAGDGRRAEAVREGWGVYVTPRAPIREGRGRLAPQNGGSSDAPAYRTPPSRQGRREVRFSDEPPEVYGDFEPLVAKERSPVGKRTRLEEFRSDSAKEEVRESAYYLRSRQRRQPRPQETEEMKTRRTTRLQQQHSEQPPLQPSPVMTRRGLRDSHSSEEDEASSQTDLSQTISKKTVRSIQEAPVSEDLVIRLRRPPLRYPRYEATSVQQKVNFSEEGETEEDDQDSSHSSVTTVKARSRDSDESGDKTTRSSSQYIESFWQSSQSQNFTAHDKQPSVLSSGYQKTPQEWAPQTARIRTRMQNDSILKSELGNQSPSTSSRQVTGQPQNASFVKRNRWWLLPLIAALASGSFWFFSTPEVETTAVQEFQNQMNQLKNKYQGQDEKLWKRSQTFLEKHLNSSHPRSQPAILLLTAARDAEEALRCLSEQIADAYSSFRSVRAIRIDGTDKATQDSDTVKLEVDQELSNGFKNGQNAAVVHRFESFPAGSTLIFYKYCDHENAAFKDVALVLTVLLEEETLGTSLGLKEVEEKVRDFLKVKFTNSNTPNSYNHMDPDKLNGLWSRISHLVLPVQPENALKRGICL
# Sequence of Epidermal growth factor receptor (Homo sapiens) (P00533 whole entry, looked up): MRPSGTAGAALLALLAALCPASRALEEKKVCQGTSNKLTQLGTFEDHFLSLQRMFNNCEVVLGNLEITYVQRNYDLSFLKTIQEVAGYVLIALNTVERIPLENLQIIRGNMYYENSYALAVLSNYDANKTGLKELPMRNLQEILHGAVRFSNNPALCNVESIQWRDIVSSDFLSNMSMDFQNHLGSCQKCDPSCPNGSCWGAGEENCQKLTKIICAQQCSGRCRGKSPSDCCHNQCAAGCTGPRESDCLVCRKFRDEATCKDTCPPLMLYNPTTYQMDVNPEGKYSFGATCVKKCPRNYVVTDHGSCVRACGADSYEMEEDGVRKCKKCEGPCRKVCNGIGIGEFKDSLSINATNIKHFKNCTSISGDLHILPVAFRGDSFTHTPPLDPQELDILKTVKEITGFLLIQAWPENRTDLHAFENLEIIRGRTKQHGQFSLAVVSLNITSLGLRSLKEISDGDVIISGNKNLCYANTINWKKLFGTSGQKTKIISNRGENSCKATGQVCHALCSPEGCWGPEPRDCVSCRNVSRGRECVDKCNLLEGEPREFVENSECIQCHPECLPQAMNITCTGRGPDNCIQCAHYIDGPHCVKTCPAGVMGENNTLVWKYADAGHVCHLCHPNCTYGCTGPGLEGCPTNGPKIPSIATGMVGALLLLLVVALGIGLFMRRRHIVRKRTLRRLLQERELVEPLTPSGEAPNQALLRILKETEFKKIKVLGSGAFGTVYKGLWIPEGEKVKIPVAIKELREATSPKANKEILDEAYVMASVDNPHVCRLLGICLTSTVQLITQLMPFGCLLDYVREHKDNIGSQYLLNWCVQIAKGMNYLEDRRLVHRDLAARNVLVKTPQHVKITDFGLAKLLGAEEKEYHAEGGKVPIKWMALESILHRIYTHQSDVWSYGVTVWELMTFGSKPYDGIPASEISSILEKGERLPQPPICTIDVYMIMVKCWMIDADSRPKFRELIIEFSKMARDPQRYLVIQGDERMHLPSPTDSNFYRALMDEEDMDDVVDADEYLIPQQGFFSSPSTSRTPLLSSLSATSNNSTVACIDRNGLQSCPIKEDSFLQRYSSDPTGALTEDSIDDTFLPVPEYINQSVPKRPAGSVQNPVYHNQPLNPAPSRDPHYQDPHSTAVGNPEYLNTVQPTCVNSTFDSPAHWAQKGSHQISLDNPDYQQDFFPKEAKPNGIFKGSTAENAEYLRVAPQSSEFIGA
# Sequence of Dickkopf-related protein 1 (Homo sapiens) (O94907 whole entry, looked up): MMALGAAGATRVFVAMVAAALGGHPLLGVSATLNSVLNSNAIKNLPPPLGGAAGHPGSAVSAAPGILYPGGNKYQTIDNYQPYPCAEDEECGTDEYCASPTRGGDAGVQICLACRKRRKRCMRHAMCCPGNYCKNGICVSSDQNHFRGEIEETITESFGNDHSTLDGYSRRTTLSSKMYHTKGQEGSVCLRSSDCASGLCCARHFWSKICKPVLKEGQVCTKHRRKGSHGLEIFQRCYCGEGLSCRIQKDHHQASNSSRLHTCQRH
# Sequence of Fibroblast growth factor 10 (Homo sapiens) (O15520 whole entry, looked up): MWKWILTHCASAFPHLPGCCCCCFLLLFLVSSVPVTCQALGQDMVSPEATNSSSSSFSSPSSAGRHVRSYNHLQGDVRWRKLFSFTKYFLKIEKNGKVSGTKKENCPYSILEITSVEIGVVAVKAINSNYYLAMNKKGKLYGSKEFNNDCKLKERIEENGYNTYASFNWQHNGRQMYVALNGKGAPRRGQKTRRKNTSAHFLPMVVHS
# Sequence of Follistatin-related protein 3 (Homo sapiens) (O95633 whole entry, looked up): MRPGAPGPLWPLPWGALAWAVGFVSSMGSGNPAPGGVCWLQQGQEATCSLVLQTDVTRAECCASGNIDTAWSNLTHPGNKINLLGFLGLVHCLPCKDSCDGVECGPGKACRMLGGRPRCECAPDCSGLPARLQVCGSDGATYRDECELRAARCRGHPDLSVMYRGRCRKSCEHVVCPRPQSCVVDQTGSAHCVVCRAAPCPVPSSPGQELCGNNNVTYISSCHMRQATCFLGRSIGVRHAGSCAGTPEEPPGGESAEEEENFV
# Sequence of Left-right determination factor 2 (Homo sapiens) (O00292 whole entry, looked up): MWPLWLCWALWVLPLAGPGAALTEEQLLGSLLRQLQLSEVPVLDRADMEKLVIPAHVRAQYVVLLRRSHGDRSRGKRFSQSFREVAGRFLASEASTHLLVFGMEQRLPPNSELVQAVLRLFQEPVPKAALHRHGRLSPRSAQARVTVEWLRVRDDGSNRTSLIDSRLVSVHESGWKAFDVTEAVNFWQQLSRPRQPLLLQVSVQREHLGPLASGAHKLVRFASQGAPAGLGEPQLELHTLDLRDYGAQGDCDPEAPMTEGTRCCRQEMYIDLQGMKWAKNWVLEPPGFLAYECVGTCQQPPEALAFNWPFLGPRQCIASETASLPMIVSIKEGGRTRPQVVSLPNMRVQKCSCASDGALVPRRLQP
Compound,composite z-score [1],composite z-score [2],composite z-score [3],z-score [4],composite z-score [5],composite z-score [6],composite z-score [7],composite z-score [8],composite z-score [9],composite z-score [10],composite z-score [11],z-score [12],composite z-score [13],composite z-score [14],composite z-score [15],composite z-score [16],composite z-score [17],composite z-score [18],composite z-score [19],composite z-score [20]
C=CCOC(=O)[C@H]1[C@@H]2C(=O)O[C@@H](c3ccccc3)[C@@H](c3ccccc3)N2[C@@H](c2ccc(OCCOC(=O)[C@@H]3C[C@@H]4C(=O)NCC(=O)N4[C@@H]3c3ccc(O)cc3)cc2)[C@]12C(=O)Nc1ccc(I)cc12,1.49,-0.106,0.0065,-0.0179 (inactive),1.2,1.3,1.14,1.34,0.873,0.141,1.37,-1.59,1.04,1.56,0.341,-0.0519,0.131,-0.412,1.14,1.52
Cc1ccc(S[C@]2(C(=O)NCc3ccccc3)CC(=O)N(Cc3cc(C(F)(F)F)cc(C(F)(F)F)c3)[C@@H]2c2ccc(CO)cc2)cc1,1.3,-0.614,-0.711,0.0364 (inactive),-0.431,-0.817,-0.662,-0.247,-0.422,0.283,-0.115,-0.763,-0.637,-0.477,0.187,-0.12,0.516,0.0538,-0.712,-0.302
COC(=O)[C@@]1(Cc2ccc(F)cc2)[C@H]2c3cc(C(=O)N4CCCC4)n(CCc4ccc(OC)c(Br)c4)c3C[C@H]2CN1C(=O)c1ccccc1,0.972,1.55,1.52,-2.23 (inactive),0.68,1.33,-0.0295,1.22,-0.813,0.475,0.543,-2.69,0.179,2.7,1.29,0.155,0.627,1.11,2.7,2.38
[N-]=[N+]=NCc1ccccc1[C@@H]1OC(c2ccc(OCCCO)cc2)=N[C@]1(Cc1ccccc1N=[N+]=[N-])C(N)=O,1.48,0.367,1.16,0.352 (inactive),1.38,1.27,-0.0099,0.995,0.259,1.06,1.43,-0.613,-0.0808,2.02,1.11,-0.0478,0.593,1.49,0.804,2.66
CCN(CC)c1ccc(N2CC=CC34O[C@@H]5/C=C\CCCOC(=O)C5[C@H]3C(=O)N(CCCO)[C@@H]4C2=O)cc1 (stereo not given in full),1.47,-0.136,0.808,0.821 (inactive),-1.04,-0.422,-1.48,-0.88,-1.75,-0.222,0.941,-0.597,-2.09,-0.629,0.479,-0.197,0.14,-0.0238,2.44,-1.44
CC1CC/C=C\[C@H]2OC34C=CCN(c5ccc6ccccc6c5)C(=O)[C@H]3N(CCCCCO)C(=O)[C@@H]4C2C(=O)O1 (stereo not given in full),0.207,0.207,0.62,0.375 (inactive),-1.34,-1.25,0.0445,-0.213,-1.58,-0.522,-2.21,0.324,-1.64,-0.827,-0.16,-0.141,-0.214,-0.119,-1.16,-1.28
COCCOC(=O)N1C(=O)[C@@]2(c3cc(C#CC4=CCCCC4)ccc31)[C@H](C(=O)N1CCN(c3ncccn3)CC1)[C@H]1C(=O)O[C@H](c3ccccc3)[C@H](c3ccccc3)N1[C@@H]2c1ccc(OCCO)cc1,-0.424,0.282,0.298,-0.902 (inactive),1.3,1.18,0.959,1.37,0.994,1.26,0.973,-1.46,0.819,0.585,-0.252,0.0026,-0.229,0.749,1.48,0.229
COC(=O)[C@@]1(Cc2ccc(F)cc2)[C@H]2c3cc(C(=O)N(C)C)n(CCCNc4ccc(C(F)(F)F)cc4Cl)c3C[C@H]2CN1C(=O)c1ccccc1,1.08,1.4,1.38,-1.75 (inactive),0.808,1.29,-0.19,1.2,-0.667,-0.0131,1.4,-2.38,-0.385,2.36,1.31,0.284,0.391,1.53,1.37,1.85
COCCCNC(=O)[C@]1(Cc2ccccc2N=[N+]=[N-])N=C(c2ccc(OCCCO)cc2)O[C@@H]1c1ccccc1CN=[N+]=[N-],1.09,1.2,1.01,-0.4 (inactive),1.26,0.644,0.504,0.912,0.318,0.928,1.45,-3.09,0.331,1.5,0.813,0.0952,0.496,0.555,1.39,1.01
C[N+](C)(C)CCCCNC(=O)[C@H]1C[C@H]2C(=O)N3CCC[C@H]3C(=O)N2[C@H]1c1ccc(O)cc1,1.48,0.0607,-0.152,0.0339 (inactive),1.39,0.521,0.967,1.49,1.82,-0.443,0.257,-1.25,1.28,-0.546,-0.368,-0.0236,-0.0146,-0.0662,2.01,1.57
Oc1ccc2cc[n+](Cc3cccc(OC(F)(F)F)c3)cc2c1,1.36,-0.319,-0.576,0.609 (inactive),0.837,-0.477,1.2,1.24,0.732,0.826,-0.112,-0.114,0.939,-0.582,-0.77,-0.152,0.0515,-0.85,-0.0554,0.266
